For 91 molecules, inhibition results are on record in PubChem BioAssay AID504329 (Southern Research Specialized Biocontainment Screening …, 2011).

For orientation: inhibition means the change of the read-out against control, counted positive when it falls.

Values joined by “and” are separate entries in the source; they are usually repeats but may differ in a detail not shown here. Equal values may be shown once. Out of some 340,000 compounds screened, about 1,000 (0.29%) were called active. Only a sample is shown. Potency and affinity values are given separately. A number with no mark means an inactive call. No stated cut-off is given here; in the data, inconclusive means inhibition above about 27% without an active follow-up result; inactive means below that.

This assay is described as follows: H1N1 influenza NS1A inhibitors, functional cell based assay (AID 504329). The conditions noted are these: percent inhibition, at 12.5 µM, stronger effect = higher value.
Take `CN(C)C(=O)CCc1ccc2c3c([nH]c2c1)[C@]1(C)[C@@H](C(=O)N2CCCCC2)C[C@H](CC(=O)NCCN2CCOCC2)C(=O)N1CC3`: the inhibition is 8.89%.

Take `S=C(NCc1cccs1)NCC1CCCO1` (stereo unspecified): the inhibition was -5.35%.

In the case of `Cc1ccc(S(=O)(=O)N(C)CCCC(=O)Nc2cccc3ccccc23)cc1`, the inhibition is 2.47%.

Take `Cc1ccc(S(=O)(=O)N(C)CCCC(=O)Nc2ccc(C)cc2C)cc1`: the inhibition is -2.08%.

Regarding `Cc1ccc(N=Nc2ccc(O)c3ncccc23)cc1`, the inhibition was -1.47%.

As for `Cc1ccccc1N=Nc1ccc(O)c2ncccc12`, the inhibition was 11.8%.

Turning to `Oc1ccc(N=Nc2ccccc2C(F)(F)F)c2cccnc12`, the inhibition was 18.7%.

Take `Cc1ccc(N=Nc2ccc(O)c3ncccc23)cc1C`: the inhibition is -4.94%.

For `CCOc1ccc(NC(=O)CN(C)C(=O)CSCc2c(C)noc2C)cc1OCC`, the inhibition was -3.36%.

On to `COc1ccc(CC(=O)NNC2=Nc3cccc4cccc2c34)cc1OC`, for which the inhibition was -25.3%.

As to `O=C1c2ccccc2C(=O)N1CCc1nc2ccccc2c(=O)n1Cc1ccco1`, the inhibition was -1.09%.

`O=C(Cc1ccc(N(CCCl)CCCl)cc1)NC(Cc1ccc(Cl)cc1)C(=O)O` (stereo unspecified): the inhibition was -4.27%.

For the molecule `CC(C(=O)NCC1(c2ccccc2)CCOCC1)N1CCOCC1` (stereo unspecified), the inhibition is -3.8%.

Regarding `CCCCCCN1C=C/C(=C\C=C(C#N)C#N)c2ccccc21`, the inhibition was 18.4%.

For `C=CCN1C=CC(=CC=C(C#N)C#N)C=C1`, the inhibition is 4.22%.

`CCN(CC)C(=O)c1nn(Cc2ccccc2)c(=O)c2ccccc12`: the inhibition is -5.91%.

Consider `Cc1ccc(-n2c(C)cc(C(=S)N3CCOCC3)c2C)cc1C`, for which the inhibition was 12.2%.

As to `Cc1cc(C(=S)N2CCOCC2)c(C)n1-c1ccc(F)cc1`, the inhibition is 1.72%.

`O=C(NC1(c2ccccc2)CC1)C1CCC(=O)N(Cc2ccc(Cl)cc2)C1` (stereo unspecified): the inhibition is 8.58%.

As for `CC1CCC/C(=N/Nc2ccc([N+](=O)[O-])cc2[N+](=O)[O-])C1` (stereo unspecified), the inhibition was 10.6%.

For `O=[N+]([O-])c1ccccc1N/N=C1\CC2CC=CC12` (stereo unspecified), the inhibition is 21.6%.

Consider `O=[N+]([O-])c1ccc(N/N=C2\CC3CC=CC23)cc1` (stereo unspecified), for which the inhibition is -1.23%.

Take `CC1C/C(=N\Nc2ccc(S(N)(=O)=O)cc2[N+](=O)[O-])CC(C)(C)C1` (stereo unspecified): the inhibition was 8.9%.

Turning to `O=C(CN1CCN(S(=O)(=O)c2ccc(Br)cc2)CC1)N/N=C/c1cc([N+](=O)[O-])ccc1Cl`, the inhibition is -0.7%.

Take `O=C(Oc1cccc(F)c1)c1ccc2c(=O)n3c(nc2c1)CCC3`: the inhibition was 3.05%.

Take `N#CCO/N=C/C(=O)Nc1ccc(F)cc1F`: the inhibition was -11.8%.

For `CCOC(=O)C1=C(C)Nc2ncnn2C1c1ccc(N(C)C)cc1` (stereo unspecified), the inhibition is 6.88% and -12.7%.

Take `O=C(O)c1ccc(Nc2nc(-c3ccccc3)nc3ccccc23)cc1`: the inhibition is -15.2%.

For `Cc1ccc2nc(-c3ccc(NC(=O)COC(=O)c4ccco4)cc3)sc2c1`, the inhibition is -4.32%.

As to `COc1ccc(N(CC(=O)NC2CCCCC2)S(=O)(=O)c2cccnc2)cc1`, the inhibition was -1.53%.

Consider `CC(C)n1cnnc1SCC(=O)NC(=O)c1ccccc1`, for which the inhibition was -13.7%.

On to `O=C(CSc1nc(=O)n(CCCN2CCOCC2)c2c1CCC2)Nc1ccc(F)cc1F`, for which the inhibition is 0.02%.

On to `CCOC(=O)c1cnc(N2CCN(c3ccccc3)CC2)[nH]c1=O`, for which the inhibition was -0.51%.

`CCOC(=O)c1cnc(Cc2ccccc2)[nH]c1=O`: the inhibition was -2.72%.

Regarding `O=C(c1cccc(N2C(=O)C3C4C=CC(C4)C3C2=O)c1)N1CCN(c2ccc(F)cc2)CC1` (stereo unspecified), the inhibition was -2.51%.

For the molecule `COC(=O)c1ccc(NC(=S)N2CCC(C(N)=O)CC2)cc1`, the inhibition was -11.5%.

With `O=C(O)c1ccccc1P(=O)(c1ccccc1)c1ccccc1`, the inhibition is 7.4%.

Take `O=C(O)c1ccccc1C(=O)O`: the inhibition is 3.33%.

As for `O=C(NCc1ccco1)/C(=C/c1ccc([N+](=O)[O-])cc1)NC(=O)c1ccco1`, the inhibition is -2.93%.

`Cc1ccc(CN2CCN(Cc3cn(C(C)C)c4ccccc34)CC2CCO)o1` (stereo unspecified): the inhibition is 14.6%.

For `Cc1sc2nc(SCC(=O)Nc3cccc(C(=O)O)c3)[nH]c(=O)c2c1C`, the inhibition was -8.26%.

On to `CCOC(=O)C1CCN(C(=O)CCNS(=O)(=O)c2cc(Br)cnc2N)CC1`, for which the inhibition is -2.4%.

With `CCOC(=O)C1=C(C)N=c2s/c(=C/c3cccc([N+](=O)[O-])c3O)c(=O)n2C1c1cc(OC)c(OC)c(OC)c1` (stereo unspecified), the inhibition is 20.1%.

As for `CCOC(=O)C1=C(C)N=c2s/c(=C/c3cccc([N+](=O)[O-])c3O)c(=O)n2C1c1ccc(OC)cc1OC` (stereo unspecified), the inhibition was 22.2%.

`CCc1ccc(C(=O)C(C)OC(=O)CNS(=O)(=O)c2ccc(C)cc2)cc1` (stereo unspecified): the inhibition is -0.69%.

In the case of `COc1ccc(C=C2C(=O)c3ccccc3C2=O)cc1O`, the inhibition is 16.6%.

Consider `COc1cc(C=C2C(=O)c3ccccc3C2=O)ccc1O`, for which the inhibition is -20.5%.

On to `CCn1c(C)nc2cc(C(=O)NN=Cc3ccccc3OC(F)F)ccc21`, for which the inhibition is -6.28%.

As for `CCCN1CCC(=O)N(CCOc2ccccc2)CC1`, the inhibition was -8.48%.

For `CC(C)CN1CCC(=O)N(CCOc2ccccc2)CC1`, the inhibition was 2.95%.

For `Cc1ccc(-n2c(O)c(C=NC3CCS(=O)(=O)C3)c3ccccc3c2=O)c(C)c1` (stereo unspecified), the inhibition was 9.46%.

For `O=C(CSc1ccc(-c2ccccn2)nn1)c1ccc(F)cc1`, the inhibition was -9.8%.

As to `c1ccc(CSc2ccc(-c3cccnc3)nn2)nc1`, the inhibition was -9.97%.

`Clc1ccc(-c2ccc(SCc3ccccn3)nn2)cc1`: the inhibition was 0.43%.

`O=C(CSc1ccc(-c2ccccn2)nn1)c1ccc([N+](=O)[O-])cc1`: the inhibition was 27.3%.

As for `c1ccc(CSc2ccc(-c3ccccn3)nn2)cc1`, the inhibition was -2.51%.

As for `c1cncc(CSc2ccc(-c3cccnc3)nn2)c1`, the inhibition was 0.64%.

Regarding `Cc1onc(-c2ccc(Cl)cc2Cl)c1-c1csc(N/N=C/c2ccccc2)n1`, the inhibition is -21.5%.

For the molecule `CN(C(=O)c1ccc(NC(=O)Cc2cccc(NC(=O)C3CCCN(C(=O)C4CCCCC4)C3)c2)cc1)C1CCCC1` (stereo unspecified), the inhibition is -1.36%.

Turning to `CCS(=O)(=O)N1CCN(S(=O)(=O)c2ccc(S(=O)(=O)NC3CC3)cc2)CC1`, the inhibition was 7.16%.

As to `Cc1ccc(NC(=O)COc2ccc(C(=O)c3ccccc3)cc2)c(O)c1`, the inhibition was 8.15%.

With `CCNC(=S)N1CCN(c2ccccc2OCC)CC1`, the inhibition is 0.76%.

Take `Cc1ccc(CN2CCNC(=O)C2CC(=O)NCCCn2ncc3ccccc32)o1` (stereo unspecified): the inhibition was -1.25%.

Take `CCO[C@H]1OC(C(=O)N2CCN(Cc3ccc4c(c3)OCO4)CC2)=C[C@@H](C2CCCCC2)[C@@H]1CCCO`: the inhibition was 8.35%.

In the case of `CC(C)N(Cc1nc(-c2ccc(Cl)cc2)no1)Cc1nccn1C`, the inhibition was -7.64%.

With `CCOC(=S)SCc1cn2cccc(C)c2n1`, the inhibition is 4.77%.

Take `CNc1ccc(Oc2nc([N+](=O)[O-])nn2C)cc1`: the inhibition was -2.73%.

As for `Fc1ccc(/C=N/n2cnn(Cc3ccccc3Cl)c2=S)cc1`, the inhibition is -7.06%.

For `O=C(CCCc1ccccc1)Nc1nncs1`, the inhibition was 0.92%.

Consider `O=S(=O)(NCC1COc2ccccc2O1)c1ccc2ccccc2c1` (stereo unspecified), for which the inhibition was 1.74%.

For the molecule `Cn1c(/C(C#N)=C(\O)c2cccc(F)c2)nc2ccccc21`, the inhibition is 0.62%.

Turning to `Cc1nc2sccn2c(=O)c1S(=O)(=O)N1CCN(c2cccc(C(F)(F)F)c2)CC1`, the inhibition is 3.59%.

With `COc1ccc(/C=C2/Sc3ccc(C(=O)NCCCN4CCOCC4)cc3NC2=O)cc1OC`, the inhibition was 9.94%.

On to `CCN1CCCC1CNC(=O)c1ccc2c(c1)NC(=O)/C(=C\c1ccc(C)cc1)S2` (stereo unspecified), for which the inhibition is 21.9%.

For `O=C(NCC1CCCN1S(=O)(=O)c1cccs1)c1ccccc1F` (stereo unspecified), the inhibition is -4.78%.

Take `CC(=O)Nc1ccc(S(=O)(=O)N2CCN(c3ccc(C)c(Cl)c3)CC2)cc1`: the inhibition is -15.9%.

As to `CN=c1c([N+](=O)[O-])nn(-c2ccc3c(c2)OCCO3)n1O`, the inhibition is 2.75%.

For `O=[N+]([O-])c1nn(-c2ccc3c(c2)OCCO3)n(O)c1=NC1CCCCC1`, the inhibition is 9.84%.

On to `O=[N+]([O-])c1nn(-c2ccccc2)[n+]([O-])c1N1CCN(c2ccccc2)CC1`, for which the inhibition was 0.82%.

Turning to `O=[N+]([O-])c1nn(-c2ccc3c(c2)OCCO3)n(O)c1=NC1CCCC1`, the inhibition was 15.3%.

For `C/C=C(\C)CN1CCN(c2ccccc2)CC1`, the inhibition was -6.09%.

For `COc1cccc2c(Cl)c(CC=C(Cl)Cl)c(C)nc12`, the inhibition was 8.95%.

With `CC(C)n1c2ccccc2c2cc([N+](=O)[O-])ccc21`, the inhibition was 3.2%.

For `CCN(CC)CC(O)Cn1c(C)c(-c2ccccc2)c2cc([N+](=O)[O-])ccc21` (stereo unspecified), the inhibition was 27.4%.

Consider `O=[N+]([O-])c1ccc(-[n+]2c(-c3ccccc3)cc(-c3ccccc3)cc2-c2ccccc2)cc1`, for which the inhibition was 0.94%.

`O=[N+]([O-])c1ccc2c(c1)c(-c1ccccc1)nc1nncn12`: the inhibition was -1.91%.

In the case of `COc1ccc(S(=O)(=O)Nc2ccc3c(c2)C(=O)N([C@H](C)CO)C[C@H](C)[C@@H](CN(C)C(=O)Nc2ccccc2)O3)cc1`, the inhibition is 6.6%.

Turning to `COc1ccc(Nc2nc3c([nH]2)c(=O)[nH]c(=O)n3C)cc1`, the inhibition was -6.85%.

As to `O=C(CN1C(=O)NC2(CCOc3ccccc32)C1=O)NCCc1ccc(F)cc1` (stereo unspecified), the inhibition is -8.82%.

`N#CCCN1CCN(C2=NC(=O)/C(=C\c3cccs3)S2)CC1`: the inhibition was 8.67%.

Take `CCOC(=O)c1ccccc1NC(=O)/C=C/c1cc(OC)c(OC)c(OC)c1`: the inhibition was -4.73%.
